# Assay outcomes (PubChem BioAssay)
# An excerpt weighted towards active compounds, which were near 2.4% of everything screened.
# SENP8 block-1 – SENP8 protease inhibitors, primary screen, biochemical, luminescence | Sentrin-specific protease 8 (Homo sapiens), Q96LD8 | purified SENP8, Z-RLRGG-aminoluciferin cleavage | inhibition, % at 10 µM | 330,000 compounds, 1.2% hits | AID 2540, 2010; in the data active = inhibition above about 50%
# Target sequence (Q96LD8 whole entry, looked up): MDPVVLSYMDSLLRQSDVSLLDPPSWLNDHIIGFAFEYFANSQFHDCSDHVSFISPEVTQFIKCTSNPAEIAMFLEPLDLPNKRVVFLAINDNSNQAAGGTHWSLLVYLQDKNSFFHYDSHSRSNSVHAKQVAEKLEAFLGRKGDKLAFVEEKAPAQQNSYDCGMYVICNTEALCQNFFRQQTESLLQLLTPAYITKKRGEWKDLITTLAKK
# Platelet DG rel – inhibitors of platelet dense granule secretion, primary screen, cell-based, MLPCN, human platelets; 300,000 compounds, 0.22% hits; AID 1663, 2009; human platelet-rich plasma, SFLLRN dense granule ATP release, luminescence; inhibition, %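 (compounds screened at 7.5 µM in platelet-rich plasma)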;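 active = mean replicate score, as percent of positive control, at or above 50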
# SENP6 inh – SENP6 protease inhibitors, primary screen, biochemical, luminescence, uHTS; inhibition, % at 10 µM; Recombinant SENP6 catalytic domain, aminoluciferin luminescence; Sentrin-specific protease 6 (Homo sapiens), Q9GZR1; 330,000 compounds, 1.8% hits;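 active = inhibition above about 50% at the single tested dose, limit read from the data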;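 also: plate controls were DMSO wells with enzyme for no effect and DMSO wells lacking enzyme for full effect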
# SENP7 inh – SENP7 protease inhibitors, primary screen, biochemical, luminescence, uHTS; Sentrin-specific protease 7 (Homo sapiens), Q9BQF6; recombinant SENP7, Z-RLRGG-aminoluciferin luminescence, 40 min; inhibition, % at 5 µM; 330,000 compounds, 1.5% hits; AID 434973, 2010;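 active = inhibition above about 50% at the single test dose, limit read from the data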;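 also: plate controls were DMSO with enzyme for no effect and no enzyme buffer wells for full effect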
# SENP8 block-2 – human SENP8 protease inhibitors, primary screen, biochemical, fluorescence, Nedd8 protein substrate, uHTS; Sentrin-specific protease 8 (Homo sapiens), Q96LD8; recombinant SENP8; inhibition, % at 20 µM; 360,000 compounds, 0.64% hits; AID 602440, 2012; in the data active = inhibition mostly above about 40%, no sharp cut-off; inactive = mostly below about 27%
# SENP8 confirm – SENP8 protease inhibitors, retest, confirmation, biochemical, luminescence, single concentration | AID 488912, 2010 | Recombinant SENP8, Z-RLRGG-aminoluciferin luminescence, 60 min | 6,200 compounds, 40% hits | inhibition, % at 12.5 µM | shares compounds with SENP7 inh;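 active = mean inhibition across replicates above about 50%, limit read from the data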
# SENP6 confirm – SENP6 protease inhibitors, confirmation, biochemical, luminescence, single concentration. shares compounds with SENP7 inh. inhibition, % at 12.5 µM. AID 488915, 2010. recombinant SENP6, Z-RLRGG-aminoluciferin luminescence. 6,200 compounds, 58% hits
# SENP7 conf – SENP7 protease inhibitors, retest, confirmation, biochemical, luminescence, single concentration | shares compounds with SENP7 inh | recombinant SENP7, Z-RLRGG-aminoluciferin luminescence, 40 min | inhibition, % at 12.5 µM | 6,200 compounds, 69% hits | AID 488917, 2010
# Casp3 select – caspase-3 protease inhibitors, confirmation, selectivity assay for SENP inhibitor project, biochemical, single concentration | shares compounds with SENP7 inh | AID 488918, 2010 | inhibition, % at 12.5 µM | 6,200 compounds, 60% hits | purified caspase-3, Z-DEVD-aminoluciferin luminescence, 60 min;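 active = mean inhibition above about 50%, limit read from the data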;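 also: plate controls were enzyme with DMSO for no effect and wells without caspase-3 for full effect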
# Target sequence (P42574 28-227 limits assumed): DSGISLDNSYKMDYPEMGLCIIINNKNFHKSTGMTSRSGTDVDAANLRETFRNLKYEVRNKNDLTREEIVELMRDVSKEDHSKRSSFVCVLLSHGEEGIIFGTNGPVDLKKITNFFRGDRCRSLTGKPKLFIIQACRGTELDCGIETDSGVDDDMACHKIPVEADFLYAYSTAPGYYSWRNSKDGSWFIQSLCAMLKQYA
# Luc interf – counter-screen for SENP inhibitors: luminescence interference | inhibition, % at 12.5 µM | Pre-incubated SENP8/Z-RLRGG-aminoluciferin, luciferase luminescence interference | shares compounds with SENP7 inh | 6,200 compounds, 39% hits | AID 488919;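 active = mean inhibition above about 50% when retested at one dose, limit read from the data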;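 also: plate controls were DMSO wells with completed reaction for no effect and substrate without enzyme for full effect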
# Starred values were filed as active, the others as inactive; / = no result given.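 The calls were made as follows, unless noted: active = mean inhibition above about 50% in the one-dose retest (limit read from the data); inactive = the rest.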
SMILES,SENP8 block-1,Platelet DG rel,SENP6 inh,SENP7 inh,SENP8 block-2,SENP8 confirm,SENP6 confirm,SENP7 conf,Casp3 select,Luc interf
CCc1ccc(/C=C2/SC(=S)N(CCCC(=O)Nc3cccc(C(=O)O)c3)C2=O)cc1,/,/,/,/,35,/,/,/,/,/
O=C(OCc1cc(=O)n2ccsc2n1)c1ccc(O)cc1O,47,/,64*,39,-78,55*,49,79*,76*,61*
Cc1cc(=O)[nH]c(N/N=C/c2cc(C)n(-c3ccccc3)c2C)n1,36,5,66*,13,-263,66*,64*,87*,76*,16
COc1ccc(NC(=O)c2cc3ccccc3oc2=O)cc1,/,/,/,/,28,/,/,/,/,/
O=C(c1ccc2c3n(nc2c1)-c1ccccc1CO3)N1CCCCC1,91*,20,97*,95*,-8,97*,98*,101*,97*,96*
CCOc1ccc(N=C2NC(=O)S/C2=C\c2ccc(N(C)C)cc2)cc1,6,-2,26,1,4,/,/,/,/,/
Nc1ccc(Sc2ccccc2Cl)nc1,1,-2,1,-2,14,/,/,/,/,/
OCCCCNc1cccc2ccccc12,45,10,63*,-6,-309,2,20,3,-1,-4
O=C(c1cc([N+](=O)[O-])ccc1N1CCCCC1)N1CCCCC1,9,8,-2,5,14,/,/,/,/,/
CCc1cc2c(=O)c(-c3ccc4c(c3)OCCO4)coc2cc1OC(=O)c1ccco1,1,12,25,73*,-7,-11,-5,0,18,5
Cc1ccc(-c2nc(-c3ccccc3)no2)c(Cl)c1,97*,19,98*,100*,-3,96*,99*,102*,97*,83*
O=C(/C=C/c1ccco1)NC(=S)Nc1cccc(-c2nc3ccccc3s2)c1,41,9,63*,5,-38,20,17,7,19,-2
Cc1ccc(C(=O)Nc2cc(Cl)ccc2OC(=O)c2ccc(C)cc2)cc1,10,2,32,33,/,/,/,/,/,/
CC(C)c1ccc(CNC(=O)C2CCCN2S(=O)(=O)c2ccccc2)cc1 (centres undefined),8,8,11,1,15,/,/,/,/,/
CS(=O)(=O)Nc1ccc(-c2cc(/C=C3\SC(N)=NC3=O)c[nH]c2=O)cc1,4,-4,1,0,-483,/,/,/,/,/
c1ccc(-c2onc3cc4c(cc23)OCCO4)cc1,78*,31,89*,76*,-183,9,92*,101*,86*,92*
NC(=O)CSc1nc(C2CC2)nc2sc3c(c12)CCCC3,74*,2,75*,68*,11,-18,-4,11,5,16
Cc1nc(C)c(-c2ccc(SCc3ccccc3F)nn2)s1,-13,4,11,2,10,/,/,/,/,/
CCOc1ccccc1NC(=O)Nc1ccc2c(c1)CCC2,47,8,69*,53*,11,53*,68*,87*,36,48
COc1ccc(/C=N/Nc2nc(=O)[nH]nc2C)cc1[N+](=O)[O-],-11,8,23,16,23,/,/,/,/,/
